According to PubChem BioAssay (NCI):
This is part of a sample that, as a whole, favours compounds with a hit. Of some 83,000 tested, about 20% had one in any assay.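 Values shown are percent growth following 48 h exposure of cells in 96-well plates to a single concentration of compound; below 10 was considered active.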 Active and inactive are the calls of the source.

Test system: UACC-257 melanoma
Test: NCI-60 one-dose screen, 48 h (100 = growth as untreated, 0 = no growth, -100 = all killed)
Details: 10 µM

| SMILES | growth |
| --- | --- |
| COc1cc(CN)ccc1O | 94.1% (inactive) |
| CC(=O)OCC1OC(OC2=C(CC=C(C)C)C(=O)c3ccccc3C2=O)C(OC(C)=O)C(OC(C)=O)C1OC(C)=O (configuration not stated) | 20.6% (inactive) |
| NC(CSC(c1ccccc1)(c1ccccc1)c1ccccc1)C(=O)O (configuration not stated) | 52.3% (inactive) |
| CCCCC1C(=O)N(c2ccccc2)N(c2ccccc2)C1=O | 105% (inactive) |
| CCCC[P+](c1ccccc1)(c1ccccc1)c1ccccc1 | 17% (inactive) |
| CCOC(=O)c1coc(C(=O)OCC)c1C(=O)OCC | 112% (inactive) |
| Cc1ccccc1C1N=C2Oc3ccccc3C=C2C(=O)N1 (configuration not stated) | 56.2% (inactive) |
| Cc1cc(/C=C/c2ccc3cc(N(C)C)ccc3[n+]2C)c(C)n1-c1ccccc1 | -39.5% (active) |

Test system: M14 melanoma
Test: as above
Details: 10 µM

| SMILES | growth |
| --- | --- |
| Cc1c(O)cnc2nn(-c3ccccc3)c(=N)n12 | 114% (inactive) |
| CC[N+](C)(CC)CCO | 104% (inactive) |
| CCOC(=O)C/C(C)=N\O | 101% (inactive) |
| COc1cc(CCN=Cc2ccccc2O)c([N+](=O)[O-])cc1OC | 95.6% (inactive) |
| O=[N+]([O-])c1ccc(CO)cc1 | 103% (inactive) |
| O=C(Nc1ccccc1C(=O)NCC1CC1)c1cccs1 | 103% (inactive) |
| COc1cc(CN)ccc1O | 101% (inactive) |
| N#CC(=Nc1cccc(F)c1)C1=C(O)c2ccccc2C1=O | 98.2% (inactive) |
| CC(=O)OCC1OC(OC2=C(CC=C(C)C)C(=O)c3ccccc3C2=O)C(OC(C)=O)C(OC(C)=O)C1OC(C)=O (configuration not stated) | 46.8% (inactive) |
| O=[N+]([O-])c1ccccc1S(=O)c1ccccc1[N+](=O)[O-] | 95.9% (inactive) |
| CC(=O)OCC1CCCO1 (configuration not stated) | 110% (inactive) |
| CC(C(=O)O)(C1CCCCC1)C1(O)CCCCC1 (configuration not stated) | 104% (inactive) |
| COc1cc(/C=C/C(=O)c2ccccc2)cc(OC)c1OC | 74.6% (inactive) |
| O=C1OC(c2ccc(F)cc2)CC1CN1CCOCC1 (configuration not stated) | 104% (inactive) |
| OC1OC(COC(c2ccccc2)(c2ccccc2)c2ccccc2)C(O)C(O)C1O (configuration not stated) | 105% (inactive) |
| O=C(NCCNC(=O)c1ccc(Cl)cc1Cl)c1ccc(Cl)cc1Cl | 105% (inactive) |
| CC(C)(N)COS(=O)(=O)O | 98.1% (inactive) |
| C=CCCCCCCCCCOC(C)=O | 104% (inactive) |
| O=C(NCc1ccco1)Nc1c(Cl)cc(Cl)cc1Cl | 99.3% (inactive) |
| CCOC(=O)C1=C(Nc2ccc(Br)cc2)C(=O)N(CC)C1 | 110% (inactive) |

| SMILES | growth |
| --- | --- |
| CN(C)c1ccc(C(c2ccc(O)cc2)c2ccc(N(C)C)cc2)cc1 | 89.3% (inactive) |
| S=C1NCc2cncnc2N1 | 103% (inactive) |
| C/C(=N\NC(=O)c1ccccc1N)c1ccccc1O | 38.9% (inactive) |
| CC(C)(C)n1nc(C2CC2)c(Br)c1NC(=O)c1ccccc1F | 102% (inactive) |
| O=C(O)CCC(NC(=O)OCc1ccccc1)C(=O)O (configuration not stated) | 103% (inactive) |
| Nc1ccccc1SC(CC(=O)c1ccccc1)c1c(Cl)cccc1Cl (configuration not stated) | 93% (inactive) |
| O=C(O)CSCSCC(=O)O | 108% (inactive) |
| NC(CSC(c1ccccc1)(c1ccccc1)c1ccccc1)C(=O)O (configuration not stated) | 13.6% (inactive) |
| CCCCC1C(=O)N(c2ccccc2)N(c2ccccc2)C1=O | 98.9% (inactive) |
| CCCC[P+](c1ccccc1)(c1ccccc1)c1ccccc1 | 54.9% (inactive) |
| CC(CN1CCCCC1)NC(=O)c1scnc1-c1ccccc1 (configuration not stated) | 101% (inactive) |
| COc1ccc(C(=O)C(Br)C(Br)C(=O)O)cc1 (configuration not stated) | 89.2% (inactive) |
| CCOC(=O)c1coc(C(=O)OCC)c1C(=O)OCC | 120% (inactive) |
| O=C(OCC(O)C1OC(c2ccccc2)OC(COC(=O)c2ccccc2)C1O)c1ccccc1 (configuration not stated) | 110% (inactive) |
| COc1ccc(/C(C#N)=C2C=C/C(=N/O)c3ccccc3\2)cc1 | 7.1% (active) |
| Nc1ccc(N)c([N+](=O)[O-])c1 | 112% (inactive) |
| Cc1ccccc1C1N=C2Oc3ccccc3C=C2C(=O)N1 (configuration not stated) | -24.7% (active) |
| O=C(Nc1ccccc1)OCCc1ccccc1 | 110% (inactive) |
| Cc1cc(/C=C/c2ccc3cc(N(C)C)ccc3[n+]2C)c(C)n1-c1ccccc1 | -71.3% (active) |

Test system: HCT-15 colon
Test: as above
Details: 10 µM

| SMILES | growth |
| --- | --- |
| Cc1c(O)cnc2nn(-c3ccccc3)c(=N)n12 | 100% (inactive) |
| CC[N+](C)(CC)CCO | 97.8% (inactive) |
| CCOC(=O)C/C(C)=N\O | 103% (inactive) |
| COc1cc(CCN=Cc2ccccc2O)c([N+](=O)[O-])cc1OC | 92.3% (inactive) |
| O=C(Nc1ccccc1C(=O)NCC1CC1)c1cccs1 | 93.8% (inactive) |
| COc1cc(CN)ccc1O | 111% (inactive) |
| N#CC(=Nc1cccc(F)c1)C1=C(O)c2ccccc2C1=O | 76% (inactive) |
| CC(=O)OCC1OC(OC2=C(CC=C(C)C)C(=O)c3ccccc3C2=O)C(OC(C)=O)C(OC(C)=O)C1OC(C)=O (configuration not stated) | 12.2% (inactive) |
| O=[N+]([O-])c1ccccc1S(=O)c1ccccc1[N+](=O)[O-] | 98.2% (inactive) |
| CC(C(=O)O)(C1CCCCC1)C1(O)CCCCC1 (configuration not stated) | 104% (inactive) |
| COc1cc(/C=C/C(=O)c2ccccc2)cc(OC)c1OC | 31.4% (inactive) |
| O=C1OC(c2ccc(F)cc2)CC1CN1CCOCC1 (configuration not stated) | 110% (inactive) |
| OC1OC(COC(c2ccccc2)(c2ccccc2)c2ccccc2)C(O)C(O)C1O (configuration not stated) | 98.6% (inactive) |
| O=C(NCCNC(=O)c1ccc(Cl)cc1Cl)c1ccc(Cl)cc1Cl | 106% (inactive) |
| C=CCCCCCCCCCOC(C)=O | 114% (inactive) |
| O=C(NCc1ccco1)Nc1c(Cl)cc(Cl)cc1Cl | 100% (inactive) |
| CCOC(=O)C1=C(Nc2ccc(Br)cc2)C(=O)N(CC)C1 | 91.4% (inactive) |
| S=C1NCc2cncnc2N1 | 95.4% (inactive) |
| CC(C)(C)n1nc(C2CC2)c(Br)c1NC(=O)c1ccccc1F | 93.4% (inactive) |
| O=C(O)CCC(NC(=O)OCc1ccccc1)C(=O)O (configuration not stated) | 110% (inactive) |
| Nc1ccccc1SC(CC(=O)c1ccccc1)c1c(Cl)cccc1Cl (configuration not stated) | 44.5% (inactive) |
| NC(CSC(c1ccccc1)(c1ccccc1)c1ccccc1)C(=O)O (configuration not stated) | 34.3% (inactive) |
| CCCCC1C(=O)N(c2ccccc2)N(c2ccccc2)C1=O | 102% (inactive) |
| CCCC[P+](c1ccccc1)(c1ccccc1)c1ccccc1 | 99.5% (inactive) |
| CCOC(=O)c1coc(C(=O)OCC)c1C(=O)OCC | 105% (inactive) |
| O=C(OCC(O)C1OC(c2ccccc2)OC(COC(=O)c2ccccc2)C1O)c1ccccc1 (configuration not stated) | 96.6% (inactive) |
| COc1ccc(/C(C#N)=C2C=C/C(=N/O)c3ccccc3\2)cc1 | 7.28% (active) |
| Cc1ccccc1C1N=C2Oc3ccccc3C=C2C(=O)N1 (configuration not stated) | 36.8% (inactive) |
| O=C(Nc1ccccc1)OCCc1ccccc1 | 96.9% (inactive) |
| Cc1cc(/C=C/c2ccc3cc(N(C)C)ccc3[n+]2C)c(C)n1-c1ccccc1 | -29.5% (active) |
